Consider 25 molecules from PubChem BioAssay (NCATS).

Inconclusive results are not listed. Entries that show only a call come without a potency. Calls of active or inactive are those of the source. Calls come from the whole dose curve; as a rule, active = well fitted curve in the direction sought with a large enough effect; inconclusive = small, poorly fitted or top-dose-only effect, or another doubt; inactive = no such curve, though single readings can be large; an effect the other way counts as inactive or inconclusive.
Potency is the fitted concentration of half-maximal effect.

The target of one assay is ATP-dependent 6-phosphofructokinase (Trypanosoma brucei brucei) (UniProt O15648). In words: qHTS Validation Assay to Find Inhibitors of T. brucei phosphofructokinase (AID 485368). As to conditions: T. brucei PFK enzyme assay, qHTS 7-point titration; series mostly up to 57.5 µM. In a few lines: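 ADP-Glo luminescence, two-step: residual ATP depleted, then ADP converted to ATP for luciferase. Enzyme 1.25 nM, F6P 0.5 mM, ATP 0.1 mM, pH 8.0 TEA buffer, 45 min RT. Curves fitted and classed by quality and efficacy.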
Chain of ATP-dependent 6-phosphofructokinase (Trypanosoma brucei brucei) (O15648 whole entry, looked up): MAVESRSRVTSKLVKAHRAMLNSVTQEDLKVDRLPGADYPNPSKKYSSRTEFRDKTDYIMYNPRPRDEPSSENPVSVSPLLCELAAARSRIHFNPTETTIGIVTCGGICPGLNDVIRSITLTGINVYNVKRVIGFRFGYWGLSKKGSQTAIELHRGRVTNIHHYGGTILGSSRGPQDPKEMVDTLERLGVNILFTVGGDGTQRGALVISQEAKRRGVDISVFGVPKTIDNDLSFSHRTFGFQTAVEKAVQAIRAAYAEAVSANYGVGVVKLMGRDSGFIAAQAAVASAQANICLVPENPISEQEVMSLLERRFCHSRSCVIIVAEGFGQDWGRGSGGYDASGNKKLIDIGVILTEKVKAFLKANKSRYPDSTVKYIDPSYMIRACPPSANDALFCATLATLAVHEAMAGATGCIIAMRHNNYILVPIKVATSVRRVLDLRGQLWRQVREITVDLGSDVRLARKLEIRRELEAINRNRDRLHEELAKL
On the technique in general: Quantitative high-throughput screening tests each substance at several concentrations.
Regarding `CC[C@@H](C)[C@H]1O[C@]2(CC[C@H]1C)C[C@@H]1C[C@@H](CC=C(C)[C@@H](O[C@H]3C[C@H](OC)[C@@H](O[C@H]4C[C@H](OC)[C@@H](O)[C@H](C)O4)[C@H](C)O3)[C@@H](C)C=CC=C3CO[C@@H]4[C@H](O)C(C)=C[C@@H](C(=O)O1)[C@]34O)O2`, the Potency result was “inactive”.
Consider `C[C@@H](CN1CCC(Cc2ccccc2)CC1)[C@@H](O)c1ccc(O)cc1`, for which the Potency result was “inactive”.
The same measure, in the same setting: as for `CC(=O)/C=C1\C(=O)N(C)c2ccccc21`, the entry is “inactive”; as for `CC(COc1ccc(/C=C/c2ccccc2)cc1)[N+](C)(C)C` (stereo not drawn), “inactive”.
`NS(=O)(=O)C#Cc1ccccc1`: the Potency result is “inactive”.
In the case of `C[N+]1(C)CCC(OC(=O)C(c2ccccc2)c2ccccc2)CC1`, the Potency entry is “inactive”.
As for `CC(C)ON([C@@H](C(=O)NO)C(C)C)S(=O)(=O)c1ccc(-c2ccccc2)cc1`, the Potency entry is “inactive”.
Turning to `Oc1cc(O)cc(/C=C/c2ccc(O)c(O)c2)c1`, the Potency is 3.79 µM (active).
For `CCCCCCCCc1ccc(-c2ccc(C(=O)O)cc2)cc1`, the Potency result is “inactive”.
On the same count and under the same terms, as for `COc1ccccc1N1CCN(CCN(C(=O)c2ccc(I)cc2)c2ccccn2)CC1`, the entry is “inactive”.
Take `CN(C)c1nc2c(Br)c(Br)c(Br)c(Br)c2[nH]1`: the Potency result was “inactive”.
Take `O=Nc1ccc2oc(=O)ccc2c1`: the Potency was 19 µM (active).
Take `N=c1ccn2c(n1)O[C@H]1[C@H](O)[C@@H](CO)O[C@H]12`: the Potency result is “inactive”.
Take `CCCC1(C)C(C#N)(C#N)C1(C#N)C#N`: the Potency result was “inactive”.
Turning to `O=C(CCCCCN1CCN(c2ccccc2-c2ccccc2)CC1)NC1CCCc2ccccc21` (stereo not drawn), the Potency result was “inactive”.

Test system in another assay: not listed separately
In words: Quantitative high throughput screen for delayed death inhibitors of the malarial parasite plastid, 96 hour incubation (AID 488745). Note: nearly all actives have a fitted effect of over 70% in size. As to conditions: Plasmodium falciparum growth; series mostly up to 28.7 µM. Put shortly: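 Luciferase-expressing P. falciparum, infected RBCs 2% Hct/0.1% parasitemia (final); 96 h cpd exposure, 37 C, 5% CO2; RPMI 1640 + 0.5% Albumax, bicarbonate, gentamycin. Readout: luminescence loss = growth inhibition.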
Take `Oc1ccccc1O`: the Potency result is “inactive”.
Take `CC12C(=O)OC(=O)C1(C)C1CCC2O1` (stereo not drawn): the Potency is 3.29 µM (active).
As for `C[C@@H](CN1CCC(Cc2ccccc2)CC1)[C@@H](O)c1ccc(O)cc1`, the Potency result is “inactive”.
As for `CC(COc1ccc(/C=C/c2ccccc2)cc1)[N+](C)(C)C` (stereo not drawn), the Potency was 2.08 µM (active).
Take `COC1=C(OC)C(=O)c2ccccc2C1=O`: the Potency result is “inactive”.
Still for that read-out and setting: as for `CC[C@@H](C)[C@H]1O[C@]2(CC[C@@H]1C)C[C@@H]1C[C@@H](C/C=C(\C)[C@@H](O[C@H]3C[C@H](OC)[C@@H](O[C@H]4C[C@H](OC)[C@@H](O)[C@H](C)O4)[C@H](C)O3)[C@@H](C)/C=C/C=C3\CO[C@@H]4[C@H](O)C(C)=C[C@@H](C(=O)O1)[C@]34O)O2`, the figure is 0.117 µM (active).
As to `O=S(=O)(c1cccc2c(I)cccc12)N1CCCNCC1`, the Potency result is “inactive”.
Turning to `O=C1O/C(=C/Br)CCC1c1cccc2ccccc12` (stereo not drawn), the Potency entry is “inactive”.
On the same count and under the same terms, as for `O=Nc1ccc2oc(=O)ccc2c1`, the entry is “inactive”.
With `NC[C@@H]1O[C@H](C23CC4CC(CC(C4)C2)C3)Cc2c1ccc(O)c2O`, the Potency was 3.29 µM (active).
`N.N.O=C(O)C1(C(=O)O)CCC1.[Pt]`: the Potency result is “inactive”.

Test system in the next assay: not listed separately
Put plainly: Quantitative high throughput screen for delayed death inhibitors of the malarial parasite plastid, 48 hour incubation (AID 488752). Note: nearly all actives have a fitted effect of over 65% in size. As to conditions: Plasmodium falciparum growth; series mostly up to 28.7 µM. In a few lines: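 Luciferase-expressing P. falciparum in RBCs, 2% Hct, 0.1% parasitemia final; RPMI 1640 + 0.5% Albumax; 48 h, 37 C, 5% CO2; luminescence readout, signal drop = growth inhibition.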
Take `CC(C)(C)NCC(O)COc1nsnc1N1CCOCC1` (stereo not drawn): the Potency result is “inactive”.
The same measure, in the same setting: as for `CC12C(=O)OC(=O)C1(C)C1CCC2O1` (stereo not drawn), the figure is 4.15 µM (active); as for `CC(COc1ccc(/C=C/c2ccccc2)cc1)[N+](C)(C)C` (stereo not drawn), 3.29 µM (active).
As to `Nc1ccn([C@@H]2O[C@H](CO)[C@@H](O)[C@@H]2O)c(=O)n1`, the Potency result is “inactive”.
`COC1=C(OC)C(=O)c2ccccc2C1=O`: the Potency entry was “inactive”.
`CC[C@@H](C)[C@H]1O[C@]2(CC[C@@H]1C)C[C@@H]1C[C@@H](C/C=C(\C)[C@@H](O[C@H]3C[C@H](OC)[C@@H](O[C@H]4C[C@H](OC)[C@@H](O)[C@H](C)O4)[C@H](C)O3)[C@@H](C)/C=C/C=C3\CO[C@@H]4[C@H](O)C(C)=C[C@@H](C(=O)O1)[C@]34O)O2`: the Potency was 1.65 µM (active).
In the case of `O=S(=O)(c1cccc2c(I)cccc12)N1CCCNCC1`, the Potency entry is “inactive”.
For the molecule `O=C1O/C(=C/Br)CCC1c1cccc2ccccc12` (stereo not drawn), the Potency entry was “inactive”.
In the case of `CN(C)c1nc2c(Br)c(Br)c(Br)c(Br)c2[nH]1`, the Potency result is “inactive”.
Take `O=Nc1ccc2oc(=O)ccc2c1`: the Potency entry is “inactive”.
As to `NC[C@@H]1O[C@H](C23CC4CC(CC(C4)C2)C3)Cc2c1ccc(O)c2O`, the Potency was 3.7 µM (active).
Same read-out and setting: for `N.N.O=C(O)C1(C(=O)O)CCC1.[Pt]` the value was “inactive”.
